The source of these data is PubChem BioAssay (NCI).

Assay in all cases: NCI-60 one-dose screen, 48 h (100 = growth as untreated, 0 = no growth, -100 = all killed)
Conditions in all cases: 10 µM unless noted

For assay [1], the system named is SR leukemia.
Assay [2] relates to RPMI-8226 leukemia.
Assay [3] has as its system OVCAR-8 ovarian.
Assay [4] has as its system OVCAR-5 ovarian.
In assay [5] the test system is OVCAR-4 ovarian.
The subject of assay [6] is SK-OV-3 ovarian.
Assay [7] has as its system IGROV1 ovarian.
The test system of assay [8] is OVCAR-3 ovarian.
The subject of assay [9] is HS 578T breast.
The subject of assay [10] is NCI/ADR-RES ovarian.
Assay [11] concerns T-47D breast.
Assay [12] relates to BT-549 breast.
For assay [13], the system named is MDA-MB-435 melanoma.
Assay [14] concerns SW-620 colon.
In assay [15] the test system is MCF7 breast.
For assay [16], the system named is HCT-116 colon.
The test system of assay [17] is HCC-2998 colon.
Assay [18] has as its system KM12 colon.

This is part of a sample that, as a whole, favours compounds with a hit. Of some 83,000 tested, about 20% had one in any assay.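 96-well plates, one dose, 48 hours. Percent growth reported; active if below 10.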 Values without a mark were called inactive. Calls of active or inactive are those of the source.

Turning to `Nc1c2c(nc3ccc(Cl)cc13)CC(c1ccc(O)cc1)CC2=O` (centres undefined), the growth in [1] was 31.8%; in assay [2], 34.9%; in assay [3], 75.5%; in assay [4], 91.9%; in assay [5], 81.3%; in assay [6], 68.7%. Moreover, the growth in [7] was 49.3%; in assay [8], 25.3%; in assay [9] it was 46.1%; in assay [10], 25.1%; in assay [11], 54.8%; in [12], 53.3%. Moreover, the growth in assay [13] is -38.5% (active); in assay [14], 33.8%; in assay [15], 25.1%; in assay [16] it was 26.2%; in [17], 77.9%; in assay [18] it was 26.7%.
As to `CCNCCCn1c2c(c3ccc([N+](=O)[O-])cc3c1=O)C(=O)c1cc(OC)cnc1-2`, the growth in assay [1] was 0% (active); in [2], -22% (active); in assay [3], -37% (active); in assay [4], 12.3%; in [5], 10.4%; in assay [6], -25.3% (active). Besides, the growth in assay [7] is -24.1% (active); in assay [8], -33.1% (active); in [9], 8.88% (active); in assay [10] it was -40.2% (active); in assay [11], -12.9% (active); in [12], -16.2% (active). The growth was -54.4% (active) in assay [13]; -27% (active) in assay [14]; -3.1% (active) in assay [15]; -69.8% (active) in assay [16]; -8.05% (active) in assay [17]; -3.89% (active) in [18].
Turning to `O=C(NCN1C(=O)c2cccc3cccc(c23)C1=O)N1CCC(Cc2ccccc2)CC1`, the growth in [1] is 89.6%; in assay [2] it was 87.8%; in [3], 102%; in [4] it was 104%; in assay [5] it was 98.8%; in [6], 91.3%. The growth in [7] is 100%; in assay [8] it was 109%; in assay [9], 95.8%; in assay [10], 102%; in [11], 88%; in assay [12] it was 98.4%. For the same molecule, the growth in assay [13] is 104%; in assay [14], 100%; in assay [15] it was 87.5%; in assay [16], 87%; in [17] it was 109%; in assay [18] it was 99.4%.
With `Cc1cc(Cl)c2c(N(C)C)cccc2n1`, the growth in assay [1] was 75%; in assay [2], 104%; in assay [3], 94.5%; in assay [4], 119%; in [5], 108%; in [6], 92.4%. The growth in [7] was 88.2%; in assay [8], 100%; in [9], 136%; in assay [10], 106%; in [11], 94.7%; in assay [12], 98.3%. In addition, the growth is 106% in assay [13]; 88.7% in assay [14]; 79.3% in [15]; 92.3% in assay [16]; 97.1% in assay [17]; 109% in assay [18].
On to `C=C(C)[C@@H]1CC[C@]2(c3nnc(-c4ccncc4)o3)CC[C@]3(C)[C@H](CC[C@@H]4[C@@]5(C)CCC(=O)NC(C)(C)[C@@H]5CC[C@]43C)[C@@H]12`, for which the growth in assay [1] was 78.3%; in [2] it was 81.4%; in assay [3] it was 92.6%; in assay [4] it was 112%; in [5], 89.5%; in assay [6], 100%. Further, the growth is 92.3% in assay [7]; 44.6% in [8]; 95.8% in assay [9]; 97.5% in assay [10]; 100% in [11]; 89.8% in [12]. In addition, the growth in [13] was 101%; in assay [14] it was 103%; in assay [15], 92.9%; in assay [16], 88.8%; in assay [17], 103%; in assay [18], 98.9%.
On to `CCCCCCCC(=O)SCC/C=C/[C@@H]1CC(=O)NCc2cccc(n2)CN(Cc2ccc(Cl)cc2)CC(=O)N[C@@H](C(C)C)C(=O)O1`, for which the growth in assay [1] was 8.39% (active); in assay [2], 8.51% (active); in assay [3], -0.619% (active); in [4] it was -5.64% (active); in assay [5], 28%; in [6] it was -24.5% (active). In addition, the growth in assay [7] was 10.9%; in [8], 3.13% (active); in [9], -5.68% (active); in assay [10], 13%; in [11], 30.9%; in assay [12], 38.8%. The growth is 6.92% (active) in assay [13]; 16.7% in [14]; 9.09% (active) in [15]; -1.93% (active) in [16]; -24.2% (active) in assay [17]; 5.69% (active) in assay [18].
Take `CC1(C)C(=O)/C(=C\c2ccccn2)C[C@]2(C)[C@H]3CC[C@@H]4[C@@H](C(=O)/C=C/c5ccccn5)CC[C@@]4(C)[C@]3(C)CC[C@@H]12`: the growth in [1] is 3.7% (active); in [2], -5.71% (active); in assay [3], 15.5%; in [4] it was -21.7% (active); in [5], -1.54% (active); in assay [6] it was 35.1%. The growth was -52% (active) in assay [7]; -69% (active) in [8]; 15.1% in [9]; 0.68% (active) in assay [10]; 3.15% (active) in assay [11]; -13.6% (active) in assay [12]. The growth is 4.49% (active) in [13]; 0.595% (active) in [14]; 12% in assay [15]; -69.6% (active) in [16]; -79.7% (active) in [17]; -76.2% (active) in assay [18].
As to `CCCCn1c(-c2ccc(O)cc2)cn2c3c(=O)[nH]c(=O)n(C)c3nc12`, the growth was 31.1% in assay [1]; 84.7% in [2]; 91.7% in assay [3]; 111% in [4]; 82.2% in [5]; 77.9% in assay [6]. Also, the growth is 72.9% in assay [7]; 89.8% in assay [8]; 82.6% in assay [9]; 90.1% in assay [10]; 64.6% in assay [11]; 76.5% in [12]. Besides, the growth in [13] is -13.1% (active); in assay [14], 36.6%; in [15], 41.7%; in [16], 45.4%; in assay [17], 72.3%; in assay [18], 59.9%.
